PubChem BioAssay AID1159580 (chemical genetic matrix, 2015)
Hit rate of the full screen: of about 5,500 compounds, about 2,000 (36%) were called active. Another 18% or so got no clear call; they are omitted. No stated cut-off is given here; in the data, active means normalized growth mostly below about 0.91 (no sharp cut-off); inconclusive means no clear call, values can overlap the other calls; inactive means mostly above about 0.92. Some of the results follow.

Assay: chemical genetic growth profiling, strain panel (AID 1159580);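 further: tested at 20 µM; growth read once vehicle control cultures reached saturation at 30 °C; 1 = growth at the plate median or of vehicle wells; lower values mean less growth of the strain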
Conditions: S. cerevisiae deletion strains, growth OD

Measured: normalized growth

O=C(O)CF
inactive: locus YAL013W, strain DEP1, hits give low values 0.998 | locus YAL021C, strain ccr4, hits give low values 1.01 | locus YAL026C, strain drs2, hits give low values 1.02 | locus YAL030W, strain snc1, hits give low values 1.02 | locus YBL061C, strain skt5, hits give low values 1.02 | locus YBR009C, strain hhf1, hits give low values 1.06 | locus YBR021W, strain FUR4, hits give low values 0.97 | locus YBR023C, strain chs3, hits give low values 1.03 | locus YBR171W, strain sec66, hits give low values 1.03 | locus YBR229C, strain ROT2, hits give low values 0.987 | locus YBR231C, strain swc5, hits give low values 1.01 | locus YBR279W, strain paf1, hits give low values 1.03 | locus YCL011C, strain gbp2, hits give low values 1.03 | locus YCL016C, strain dcc1, hits give low values 1.04 | locus YCL029C, strain bik1, hits give low values 0.975 | locus YCL061C, strain MRC1, hits give low values 1.02 | locus YCL069W, strain vba3, hits give low values 1.02 | locus YCR088W, strain abp1, hits give low values 1.02 | locus YDL005C, strain med2, hits give low values 1.02 | locus YDL035C, strain GPR1, hits give low values 1 | locus YDL040C, strain nat1, hits give low values 1.02 | locus YDL074C, strain BRE1, hits give low values 1.03 | locus YDL101C, strain DUN1, hits give low values 0.995 | locus YDL134C, strain PPH21, hits give low values 0.994 | locus YDL185W, strain tfp1, hits give low values 0.967 | locus YDL192W, strain arf1, hits give low values 0.98 | locus YDR001C, strain nth1, hits give low values 1.02 | locus YDR069C, strain doa4, hits give low values 1 | locus YDR101C, strain arx1, hits give low values 0.969 | locus YDR137W, strain rgp1, hits give low values 1.03 | locus YDR150W, strain NUM1, hits give low values 0.995 | locus YDR159W, strain sac3, hits give low values 0.997 | locus YDR162C, strain NBP2, hits give low values 1.03 | locus YDR195W, strain ref2 1 | locus YDR297W, strain sur2, hits give low values 1.03 | locus YDR318W, strain mcm21, hits give low values 0.965 | locus YDR334W, strain swr1, hits give low values 1.03 | locus YDR335W, strain msn5, hits give low values 1.03 | locus YDR388W, hits give low values 0.989 | locus YDR392W, strain spt3, hits give low values 0.981 | locus YDR502C, strain sam2, hits give low values 0.994 | locus YEL003W, strain gim4, hits give low values 1.03 | locus YEL037C, strain rad23, hits give low values 1.03 | locus YEL061C, strain CIN8 (second series), hits give low values 1.03 | locus YEL061C, strain CIN8, hits give low values 0.998 | locus YER015W, strain faa2, hits give low values 1.02 | locus YER016W, strain bim1, hits give low values 1.01 | locus YER110C, hits give low values 0.974 | locus YER111C, strain swi4, hits give low values 1.03 | locus YER155C, strain BEM2 (second series), hits give low values 1.01 | locus YER155C, strain BEM2, hits give low values 0.999 | locus YER167W, strain BCK2, hits give low values 0.985 | locus YFR010W, strain ubp6, hits give low values 1.03 | locus YGL078C, strain dbp3, hits give low values 0.99 | locus YGL086W, strain mad1, hits give low values 0.973 | locus YGL167C, strain pmr1, hits give low values 1.03 | locus YGL173C, strain kem1, hits give low values 1.03 | locus YGL227W, strain vid30, hits give low values 1.02 | locus YGL240W, strain doc1, hits give low values 1 | locus YGL248W, strain PDE1, hits give low values 0.992 | locus YGL253W, strain hxk2, hits give low values 1.01 | locus YGR078C, strain PAC10, hits give low values 1.03 | locus YGR135W, strain pre9, hits give low values 1.01 | locus YGR229C, strain SMI1, hits give low values 1.02 | locus YGR252W, strain gcn5, hits give low values 0.811 | locus YHR013C, strain ard1, hits give low values 1.07 | locus YHR027C, strain rpn1, hits give low values 1.02 | locus YHR030C, strain SLT2, hits give low values 0.988 | locus YHR079C, strain IRE1 (second series), hits give low values 0.979 | locus YHR094C, strain hxt1, hits give low values 0.995 | locus YHR129C, strain ARP1, hits give low values 0.998 | locus YHR142W, strain chs7, hits give low values 1.03 | locus YHR200W, strain rpn10, hits give low values 0.966 | locus YIL066C, strain RNR3, hits give low values 0.988 | locus YIL073C, strain SPO22, hits give low values 0.916 | locus YIL125W, strain kgd1, hits give low values 0.986 | locus YIR030C, strain dcg1, hits give low values 0.991 | locus YJL092W, strain hpr5, hits give low values 1.02 | locus YJL095W, strain BCK1 (second series), hits give low values 1.04 | locus YJL095W, strain BCK1, hits give low values 1.03 | locus YJL115W, strain asf1, hits give low values 1.02 | locus YJL129C, strain trk1, hits give low values 1.05 | locus YJL134W, strain LCB3, hits give low values 0.986 | locus YJL154C, strain vps35, hits give low values 1.02 | locus YJL164C, strain tpk1, hits give low values 1.04 | locus YJL166W, strain qcr8, hits give low values 1 | locus YJL168C, strain set2, hits give low values 0.986 | locus YJL187C, strain SWE1 (second series), hits give low values 1.01 | locus YJL187C, strain SWE1, hits give low values 1.02
